Source: PubChem BioAssay (NCI)
This is part of a sample that, as a whole, favours compounds with a hit. Of some 79,000 tested, about 15% had one in any assay. Unmarked numbers belong to inactive results. Calls of active or inactive are those of the source. Rule as the data show it: active = growth inhibition above about 70%; inactive = the rest.

What was measured:
[1] = NCI Yeast Anticancer Drug Screen. Data for the rad50 strain (AID 155);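 also: 0% = growth of vehicle-only cultures of the same strain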; settings: S. cerevisiae rad50 strain growth inhibition, hits give high values
Summary of the method: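 Yeast carrying a defined DNA repair defect were exposed to test compounds, and growth was compared with vehicle-treated controls to give percent inhibition.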

[2] = NCI Yeast Anticancer Drug Screen. Data for the mec2-1 strain (AID 157); settings: S. cerevisiae mec2-1 strain, hits give high values
Summary of the method: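 Vehicle-treated cultures served as reference for growth inhibition of compound-exposed mec2-1 yeast.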

[3] = NCI Yeast Anticancer Drug Screen. Data for the sgs1 mgt1 strain (AID 161);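 also: 0% = growth of cultures given vehicle only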; settings: S. cerevisiae sgs1 mgt1 strain, hits give high values
Summary of the method: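 Test agents were incubated with a DNA-repair-mutant yeast strain. Growth was then read and compared against vehicle-treated controls.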

[4] = NCI Yeast Anticancer Drug Screen. Data for the cln2 rad14 strain (AID 165);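 also: 0% = growth equal to vehicle treated cultures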; settings: S. cerevisiae cln2 rad14 strain, hits give high values
Summary of the method: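 Each compound was tested on cln2 rad14 yeast. Inhibition of growth was calculated against vehicle-exposed controls.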

[5] = NCI Yeast Anticancer Drug Screen. Data for the bub3 strain (AID 167); settings: S. cerevisiae bub3 mutant strain, hits give high values
Summary of the method: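 Compounds were applied to a genetically altered yeast strain carrying a cell-cycle control defect. Growth inhibition was scored against vehicle-treated controls.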

[6] = NCI Yeast Anticancer Drug Screen. Data for the mlh1 rad18 strain (AID 175); settings: S. cerevisiae mlh1 rad18 strain growth inhibition, hits give high values
Summary of the method: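 Vehicle-treated cultures served as the reference for growth inhibition in a yeast strain carrying DNA damage repair alterations exposed to each compound.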

[7] = at 5.0 µM (retest, dose inferred, filed as 0.5)
[8] = at 50.0 µM (retest, dose inferred, filed as 5.0)

Row | SMILES | growth inhibition [1, 7] | growth inhibition [1, 8] | growth inhibition ([1]; at 50.0 µM) | growth inhibition [2, 7] | growth inhibition [2, 8] | growth inhibition ([2]; at 50.0 µM) | growth inhibition [3, 7] | growth inhibition [3, 8] | growth inhibition ([3]; at 50.0 µM) | growth inhibition [4, 7] | growth inhibition [4, 8] | growth inhibition ([4]; at 50.0 µM) | growth inhibition [5, 7] | growth inhibition [5, 8] | growth inhibition ([5]; at 50.0 µM) | growth inhibition [6, 7] | growth inhibition [6, 8] | growth inhibition ([6]; at 50.0 µM)
1 | Nc1nc(-c2ccccn2)cc2cc(Cl)ccc12 | 93% (active) | 99% (active) | 3.15% | 92% (active) | 100% (active) | -5.45% | 95% (active) | 99% (active) | 7.55% | 88% (active) | 98% (active) | -1.4% | 92% (active) | 99% (active) | 8.05% | 94% (active) | 98% (active) | 13.9%
2 | Cc1ccc(C(=O)OCCN2CCOCC2)c([N+](=O)[O-])c1OCc1ccccc1 | 14% | 61% | 73.2% (active) | 18% | 46% | 63.4% | 13% | 81% (active) | 84.7% (active) | 11% | 28% | 6.7% | 11% | 65% | 68.5% | 10% | 58% | 78.3% (active)
3 | COc1ccc2nc3cc(Cl)ccc3c(NCCC[N+](C)(C)CCCCCCCCCC[N+](C)(C)CCCNc3c4ccc(Cl)cc4nc4ccc(OC)cc34)c2c1 | 44% | 98% (active) | 96% (active) | 22% | 98% (active) | 88.3% (active) | 29% | 98% (active) | 95.8% (active) | 24% | 94% (active) | 55.8% | 21% | 98% (active) | 6.45% | 41% | 99% (active) | 96.2% (active)
4 | [Ce+3].[Cl-].[O-]/N=C(\c1ccccc1)c1ccccn1.[O-]/N=C(\c1ccccc1)c1ccccn1.[O-]/N=C(\c1ccccc1)c1ccccn1 | 36% | 66% | 85.5% (active) | 28% | 76% (active) | 85.4% (active) | 32% | 75% (active) | 85.8% (active) | 29% | 32% | 76.7% (active) | 41% | 95% (active) | 88.3% (active) | 39% | 91% (active) | 86.2% (active)
5 | CC(=O)OCC(C(N)=O)(c1ccccc1)c1ccccc1 | -5% | 1% | -2.6% | -2% | 2% | -10% | -1% | -5% | 12.8% | -5% | -3% | 91.5% (active) | -7% | -1% | 2.8% | -6% | -6% | 11%
6 | Oc1cc2c(cc1C(Nc1ncccn1)c1ccc(F)cc1)OCO2 (configuration not stated) | -1% | 46% | 17.9% | -1% | 40% | 15.7% | 0% | 77% (active) | 79.7% (active) | 4% | 24% | -12% | -1% | 64% | 44.1% | 0% | 74% (active) | 43.5%
7 | CCN(CC)CCCNc1cccc2ccc(OC)nc12 | 1% | 50% | 73.8% (active) | 0% | 24% | 13% | -9% | 60% | 66% | -1% | 33% | 32.7% | 2% | 40% | 51.8% | 4% | 28% | 53.5%
8 | CCOc1ccc(/C=N\NC(=O)c2ccco2)cc1OCC | -6% | 4% | 59.8% | -3% | -2% | 94% (active) | -3% | 11% | 47.7% | -23% | -22% | 67% | -11% | -22% | 92.6% (active) | -2% | -12% | 44.6%
9 | Oc1c(Br)ccc2c(O)c(Br)ccc12 | 42% | 93% (active) | 89.7% (active) | 51% | 94% (active) | 91% (active) | 36% | 98% (active) | 92.5% (active) | 57% | 98% (active) | 90.5% (active) | 53% | 97% (active) | 90.8% (active) | 31% | 88% (active) | 89.4% (active)
10 | Nc1c(/C=C/c2cc3ccc(C4=NCCN4)cc3[nH]2)[nH]c2cc(C3=NCCN3)ccc12 | 78% (active) | 97% (active) | 89.3% (active) | 41% | 96% (active) | 89% (active) | 36% | 94% (active) | 89.2% (active) | 47% | 94% (active) | 89.5% (active) | 42% | 92% (active) | 86.5% (active) | 36% | 96% (active) | 90.5% (active)
11 | c1ccc(N/N=C2/CCCC3/C(=N\Nc4ccccc4)CCCC23)cc1 (configuration not stated) | 3% | 99% (active) | 98.2% (active) | -5% | 99% (active) | 65.5% | 13% | 99% (active) | 63.2% | -11% | 99% (active) | 73.8% (active) | -8% | 98% (active) | 9.85% | 15% | 99% (active) | 96.1% (active)
12 | Cc1ccc(S(=O)(=O)OCC(C)(C)C)cc1 | -152% | -169% | 8.4% | -48% | -59% | 2.05% | -63% | -69% | -2.7% | -61% | -83% | -29.6% | -57% | 5% | 86.8% (active) | -125% | -127% | 14.5%
13 | CCS(=O)(=O)OC(C)CCl (configuration not stated) | -2% | -3% | -5.65% | 1% | 0% | -14.7% | 0% | -1% | 11.8% | -2% | 2% | 70.2% (active) | -2% | -3% | -4.9% | -2% | -5% | 49.5%
14 | CC(=O)OCCn1c2nc(=O)[nH]c(=O)c-2nc2cc(C)c(C)cc21 | -4% | 18% | 0.8% | 0% | 18% | -3.35% | 1% | 81% (active) | 35% | -4% | 2% | -42.9% | -1% | 1% | 8% | 9% | 14% | 47.5%
15 | Cc1cc(NCCO)nc2c1ccc1ccccc12 | 5% | 9% | 53.9% | 3% | -2% | 35.6% | 3% | 16% | 46% | -2% | 23% | 16.6% | -3% | 16% | 19% | 2% | 28% | 61.2%
16 | Cc1ccc(-c2n[nH]c(=O)n2/N=C\c2ccccc2)cc1 | 21% | 38% | 40.9% | 18% | 25% | 21.9% | 28% | 39% | 50.1% | 12% | 31% | 15.2% | 4% | 23% | 23% | 17% | 44% | 59%
17 | CN(C)CCCSc1c2ccccc2nc2cc(NCC(=O)Nc3ccccc3-c3ccccc3NC(=O)CNc3ccc4c(SCCCN(C)C)c5ccccc5nc4c3)ccc12 | 53% | 98% (active) | 90.6% (active) | 38% | 99% (active) | 92.5% (active) | 32% | 98% (active) | 93.3% (active) | 30% | 63% | 78.3% (active) | 39% | 98% (active) | 91.5% (active) | 41% | 98% (active) | 90.7% (active)
18 | CN1CCCC(C(=O)OCC(=O)C2(O)CCC3C4CCC5=CC(=O)CCC5(C)C4C(O)CC32C)C1 (configuration not stated) | 13% | 11% | 29.2% | -5% | 0% | 5% | -7% | 5% | -11% | 3% | 8% | 38.4% | -7% | 9% | 12.4% | -3% | 35% | 42.9%
19 | C=CCN1/C(=C\C=C\c2ccc3cc(C)ccc3[n+]2CC=C)C=Cc2cc(C)ccc21 | 58% | 97% (active) | 90.5% (active) | 63% | 99% (active) | 91.1% (active) | 90% (active) | 98% (active) | 92.6% (active) | 78% (active) | 98% (active) | 91.9% (active) | 83% (active) | 98% (active) | 91% (active) | 79% (active) | 98% (active) | 89.2% (active)
